About 83,000 compounds went through this panel and 20% of them were active in at least one assay; those are over-represented in the sample as a whole.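 Step 1: grow cells in 96-well plates. Step 2: add test compound at a single concentration. Step 3: incubate 48 h. Step 4: record percent growth.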 Unmarked numbers belong to inactive results. Active and inactive are the calls of the source. How the source made its calls: active means growth percent below 10; inactive means the rest.

The test system of the assay is HL-60(TB) leukemia. Description: NCI-60 one-dose screen, 48 h (100 = growth as untreated, 0 = no growth, -100 = all killed). To be noted: 10 µM unless noted.
Consider `COc1cc(/C=N/Nc2ncc(-c3cc4cc5c(cc4o3)OCO5)s2)cc(OC)c1OC`, for which the growth is 14.7%. Consider `COc1ccc(N)c(-c2cc3c(c4c2[nH]c2ccc(OC)cc24)CCCC3)c1`, for which the growth was 78.8%. Under `C=C1CC[C@@H]2C(C)(C)[C@H](O)CC[C@@]2(C)[C@@H]1COc1ccc2ccc(=O)oc2c1` stands 46.4%. Consider `COc1cc(/C=C\c2cc(/C=C\c3ccc(O)c(OC)c3)n(C(=O)CNc3ccc(Cl)cc3)n2)ccc1O`, for which the growth is -11.6% (active). For `CCc1c(Nc2ccc(C)cc2)nc(N)[nH]c1=O`, the growth is 89.6%. With `O=C1/C(=C/c2ccccn2)NC(=S)N1c1ccccc1Cl` the figure was 26.9%; with `Nc1nccc(=S)[nH]1`, 79.9%. Take `Cc1ccc(-c2nc3ccc(Cl)cn3c2NC2CCCCC2)o1`: the growth was 61.7%. On to `Nc1nc(Cl)nc2c1ncn2C1O[C@H](CO)[C@@H](O)[C@@H]1F` (stereo not given in full), for which the growth was -34.8% (active). In the case of `CN(C)c1ccc2c(c1)OC(N)=C(C#N)C2c1ccc2c(c1)CCO2` (stereo not given), the growth is -1.56% (active). Regarding `CC1=NC(=S)NC(c2ccccc2)/C1=C1/CC(c2ccccc2O)NN1` (stereo not given), the growth is 97.2%.

As to `CC1(C)C(=O)/C(=C\c2ccco2)C[C@]2(C)[C@H]3CC=C4[C@@H]5C[C@](C)(C(=O)O)CC[C@]5(C)CC[C@@]4(C)[C@]3(C)CC[C@@H]12`, the growth was -21.1% [100 µM] (active).

Regarding `COC(=O)/C=C1\S/C(=N\Nc2ccc([N+](=O)[O-])cc2[N+](=O)[O-])N(C2CCCCC2)C1=O`, the growth was 8.63% (active). In the case of `Nc1c2c(c(O)c3c1=C(CO)C=N3)=NCCS2=O` (stereo not given), the growth was -42.1% (active). Under `O=C(CC(=O)C(F)(F)C(F)(F)C(F)(F)F)c1cc2ccccc2o1` stands 99.3%. For the compound `Cc1cc(=O)n(C(=O)Nc2ccccc2Cl)c2cc(O)ccc12`, the growth was 107%.

As for `COc1cc(-c2nc3sccn3c2-c2ccnc(NCCNS(=O)(=O)c3ccc(Cl)cc3)n2)ccc1F`, the growth was 9.59% (active). As to `O=C(/C=C/c1cccc(O)c1)c1ccccc1O`, the growth was 66%. As for `O=C(O)/C=C/C(=O)NCc1ccccc1`, the growth was 105%. With `Clc1ccc2c(NCCCN3CCN(c4nc(N5CCOCC5)nc5ccccc45)CC3)ccnc2c1` the figure was -51.5% (active). With `O=C(CCCCCCCCC(=O)Nc1cccc(C2=NCCN2)c1)Nc1cccc(C2=NCCN2)c1` the figure was 81.9%; with `COc1ccc(C2Nc3nc(OC)n(C)c(=O)c3N=C3c4ccccc4C(=O)C32)cc1` (stereo not given), 67.1%. In the case of `C=C(CN1CCN(c2cccc(C(F)(F)F)n2)CC1)c1ccc(C(=O)Nc2ccccc2N)cc1`, the growth is -27.4% (active). In the case of `S=C(c1ccc2c(c1)OCO2)N1CCN(c2cccc(Cl)c2)CC1`, the growth was 11.9%. Under `CNCCn1c(=O)c2cc(OC)c(OC)cc2c2ccc3cc4c(cc3c21)OCO4` stands -25.7% (active). Regarding `S=C(c1cccs1)N1CCN(c2cccc(Cl)c2)CC1`, the growth was 90.8%. In the case of `NC1(CO)COC(c2ccccc2)OC1` (stereo not given), the growth is 89.2%.

Take `CN(C)CCN=c1nc2c(c(N)n1-c1ccccc1)c(=S)n(-c1ccccc1)c(=S)n2-c1ccccc1`: the growth is 36.6%.

For the compound `O=c1[nH]cc(Nc2cc(Cl)c3nonc3c2[N+](=O)[O-])c(=O)[nH]1`, the growth is 75.8%.

Turning to `CCCCCCCCCCCCCCCCCCOc1ccc(CC(=O)OCC[N+](C)(C)C)cc1`, the growth is 2.32% (active). `C[C@@H](Oc1ccc(C(=O)NS(=O)(=O)C(C)(C)C)cc1C(F)(F)F)c1ccc(Oc2ccccc2)cn1`: the growth was 15.8%. As for `CCNC(=O)Oc1ccc(/C(=C(/C)Cc2ccc(OC)cc2)c2ccc(OCCN(CC)CC)cc2)cc1`, the growth is 34.1%. As to `COc1ccc2oc(-c3ccc(Cl)cc3)c(N3CCN(C)CC3)c2c1`, the growth is 28.2%. For `CCCCCCNC(=O)Oc1ccc(/C(=C(\C)c2ccc(Cl)cc2)c2ccc(OCCN(CC)CC)cc2)cc1`, the growth was 44.3%.

Regarding `CC(C)(C)n1cc(-c2ccnc(NCCCNS(=O)(=O)c3ccc(Br)cc3)c2)c(-c2cccc(O)c2)n1`, the growth was 3.72% (active).

Turning to `CC(O)CN(CCO)CCN(CCO)CC(C)O` (stereo not given), the growth is 102%. For `CC1(C)CC[C@]2(CO)CC[C@]3(C)[C@H](CC[C@@H]4[C@@]5(C)CCCNC(C)(C)[C@@H]5CC[C@]43C)[C@H]2[C@H]1O`, the growth was 57.8%. Consider `Oc1c(I)cc(I)cc1CNCc1ccccn1`, for which the growth was 20.2%. Take `Clc1ccc(C2CC(c3cccc(Nc4ccncc4)c3)=NN2c2ccccc2)cc1` (stereo not given): the growth is -38.6% (active).

Regarding `C(/C=C/c1ccccc1)=Nc1ccc(CCc2ccc(N=C/C=C/c3ccccc3)cc2)cc1`, the growth is 42.9%.

For the origin of these results see PubChem BioAssay (NCI).
